Out of some 1,400 compounds screened, about 50 (4%) were called active.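 Rule for the calls: active = fitted curve reaches 30% CPE protection at or below the top valid dose, with every test run called active; inconclusive = test runs disagree, some active and some not; inactive = every test run inactive, including effects in the wrong direction.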 Only a sample is shown. Results with a measured potency or affinity are listed apart.
assay: Dengue virus 2 cytopathic effect protection, dose response, BHK-21 cells, ATP luminescence, cherry-pick (AID 687031); conditions: BHK-21 DENV2 CPE protection, 5 d; series mostly up to 19.5 µM; CPE protection (higher = active): at the top concentration;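 note: 0% = infected DMSO wells and 100% = uninfected cell wells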

CPE protection (higher = active), inactive:
Cc1cnc(CNC(=O)C2CCC(=O)N(Cc3ccc(Cl)cc3)C2)[nH]1 (stereo unspecified) -5.86%, ClC(CCN1CCN(Cc2ccccc2)CC1)c1ccccc1 (stereo unspecified) 0.446%, Cc1cccc(N(CC(=O)NC(C)(C)C)C(=O)CNC(=O)c2cccs2)c1C -10.1%, CS(=O)(=O)N1CCc2cc(C(=O)N3CCN(c4ccccc4)CC3)ccc21 14.1%, CCOC(=O)N1CCC(NCCNC(=O)c2ccc(F)c(F)c2)CC1 -26.1%, CC1CCN(C(=O)COC(=O)c2cc3ccccc3oc2=O)CC1 29.4%, Cc1noc(C)c1NC(=O)N(C)C[C@@H]1Oc2c(NS(=O)(=O)c3ccccc3)cccc2C(=O)N([C@@H](C)CO)C[C@@H]1C 1.59%, CCNC(=O)C1(C)CCN(Cc2noc(-c3c(C)noc3C)n2)C1 (stereo unspecified) 2.45%, O=C(C[C@H]1C=C[C@H](NS(=O)(=O)c2ccccc2)[C@H](CO)O1)N1CCC(Cc2ccccc2)CC1 -16.4%, O=C(NC1CCCCC1)N[C@H]1C=C[C@@H](CC(=O)N2CCOCC2)O[C@@H]1CO 15.7%, CCN(c1ccccc1)S(=O)(=O)c1ccc(OC)c(NC(=O)C2CCC2)c1 -14.6%, Cc1cccc(OCC(=O)NNC(=O)C2CCCCC2C(=O)O)c1 (stereo unspecified) -36.8%, CN1CCN(CCOc2ccc(-c3ccccc3)cc2)CC1 -14.5%, c1ccc(-c2ccc(OCCN3CCOCC3)cc2)cc1 6.91%, Cc1cc(=O)oc2cc(OCCSCCN3CCCC3)ccc12 -9.74%, O=C(NCc1cc(C(F)(F)F)cc(C(F)(F)F)c1)C1CC(c2cccc(F)c2)=NO1 (stereo unspecified) 1.22%, O=C(C[C@@H]1CC[C@H]2[C@@H](COC[C@@H](O)CN2C(=O)c2ccncc2)O1)NCc1ccc(-c2ccccc2)cc1 -12.4%, CCCC[C@@H]1CNC(=O)C(=O)N1CCCCC1CCCCC1 1.63%, CCC(=O)Nc1ccc2c(c1)C(=O)N(C)[C@@H]1CC[C@H](CC(=O)N[C@@H](C)c3ccccc3)O[C@@H]1CO2 30.3%, O=C(NCc1ccccc1F)[C@H]1N[C@H]2c3ccc(-c4ccccc4F)c(=O)n3C[C@H]2[C@@H]1CO 22.1%, O=C(NCCN1CCCC1)[C@H]1N[C@H]2c3ccc(-c4ccccc4)c(=O)n3C[C@H]2[C@@H]1CO 4.15%, O=C(c1cc(-c2ccccc2)n[nH]1)N1CCN(S(=O)(=O)c2ccccc2)CC1 8.57%, COCCn1nnnc1C(c1cc2cc(C)ccc2[nH]c1=O)N1CCN(C2CCCCC2)CC1 (stereo unspecified) 9.44%, CCN(CC(=O)Nc1c(F)cccc1F)C(=O)c1cccc(S(=O)(=O)NCc2ccccc2)c1 -0.434%, CCN(CC(=O)Nc1cc(Cl)ccc1-n1cncn1)Cc1nc2ccccc2c(=O)[nH]1 1.83%, C[C@@H]1CN([C@H](C)CO)C(=O)Cc2cc(NC(=O)Cn3cnnn3)ccc2O[C@@H]1CN(C)Cc1ccc(C(=O)Nc2ccccc2N)cc1 21.3% [at 18 µM], Cc1cnc(CN(C)C(=O)CC2C(=O)NCCN2Cc2cccc(F)c2F)[nH]1 (stereo unspecified) 12.8%, CCCN1CCC(NC(=O)CC2C(=O)NCCN2Cc2cccc(OC)c2)CC1 (stereo unspecified) 7.2%, COc1ccc(C(CCN2CCOCC2)c2c(OC)cc(OC)c3c(C)cc(=O)oc23)cc1 (stereo unspecified) 27.1%, CN1C[C@@H]2[C@@H]3C(=O)N(Cc4ccccc4)C(=O)[C@@H]3[C@](C)(C1=O)N2C(=O)c1ccc(C(C)(C)C)cc1 8.78%, O=C(c1ccccc1Cc1ccccc1)N1CCN(S(=O)(=O)c2ccccc2)CC1 0.551%, Cc1ccc(S(=O)(=O)N2CCN(C(=O)COC(=O)Cc3ccc(Cl)cc3)CC2)c(C)c1 -8.53%, O=C1[C@@H](Oc2ccccc2)[C@@H](c2ccncc2)N1c1ccncc1 -3.03%, Cc1ccc2ccc(C(Nc3ccccc3)c3ccccc3)c(O)c2n1 (stereo unspecified) -6.24%, Cc1ccc(CNC(=O)C2CCC(=O)N(CCc3ccccn3)C2)s1 (stereo unspecified) -1.35%, Cc1cccc(N2CCN(C(C(=O)NCc3ccccc3)c3ccc(F)cc3)CC2)c1C (stereo unspecified) -8.34%, CC1(C)CC(=O)N(CC(=O)O)c2ccccc2S1(=O)=O -20.4%, CCNC(=O)C[C@H]1CC[C@@H]2[C@H](COC[C@H](O)CN2Cc2ccc(Cl)c(Cl)c2)O1 12.1%, Cc1noc(C)c1S(=O)(=O)Nc1ccc2c(c1)C(=O)N([C@@H](C)CO)C[C@@H](C)[C@@H](CN(C)C(=O)Nc1ccccc1)OCCCC[C@@H](C)O2 34% [at 10 µM], Cc1noc(C)c1S(=O)(=O)Nc1ccc2c(c1)C(=O)N([C@H](C)CO)C[C@H](C)[C@H](CN(C)C(=O)Nc1ccccc1)OCCCC[C@@H](C)O2 7.27%, CNc1cc(-c2ccc(O)cc2C)ncn1 -18%, O=C(C1CCOCC1)N1CC[C@@H]2[C@H]1c1cc(-c3cccc(F)c3)ccc1N[C@@H]2CO -4.08%, O=C(C1CC1)N1CC[C@@H]2[C@H]1c1cc(-c3ccc(F)cc3)ccc1N[C@@H]2CO 19.9%, Cc1ccc(S(=O)(=O)c2nnn3c2nc(N2CCOCC2)c2ccccc23)cc1C 18.2%, CCCN(CC(=O)Nc1ccccc1C)C(=O)C1CCN(S(=O)(=O)c2ccc(C)c(C)c2)CC1 6.3%, O=C(NCc1ccccn1)C(=O)NCC1OCCN1S(=O)(=O)c1ccc(Br)cc1 (stereo unspecified) -4.64%, CCC(C)(C)C1CCc2[nH]nc(C(=O)NCc3ccccn3)c2C1 (stereo unspecified) 13.8% [at 10 µM], COc1ccc(CN(C)C[C@H]2OCCCC[C@@H](C)Oc3ccc(NC(=O)NC(C)C)cc3C(=O)N([C@H](C)CO)C[C@H]2C)cc1 13.6% [at 21 µM], CN1c2ccc(-c3cccc(F)c3)cc2[C@H]2[C@H](CCN2C(=O)Cc2cccnc2)[C@H]1CO -9.94%, O=C(C1CCOCC1)N1C[C@@H]2[C@H](c3ccccc31)[C@H](CO)N2C(=O)c1ccccc1 -12.7%, CC(C)NC(=O)N1C[C@H]2[C@@H](c3ccccc31)[C@@H](CO)N2C(=O)c1ccccn1 6.1%, COc1ccc2ccccc2c1/C=N/NC(=O)c1ccccc1F 3.87%, Cc1ccccc1S(=O)(=O)N1CC[C@H]2[C@@H](CO)N(C)c3ccc(Br)cc3[C@H]21 2.06%, CCOc1ccc2[nH]c3ncccc3c(=O)c2c1 -4.21%, CC1(C(=O)NCc2cccs2)Cc2c(-c3cccc(C(F)(F)F)c3)ccnc2O1 (stereo unspecified) 17%, CCc1nnc(NC(=O)c2ccc(F)c(S(=O)(=O)N3CCCCC3)c2)s1 -19.2%

— PubChem BioAssay AID687031 (Broad Institute, 2013)
